# For part of these data: Potency and affinity values are given separately. Active and inactive are the calls of the source. Unless noted, the rule behind the calls is not given here.
# Key:
# [1] = HTB85 osteosarcoma cell growth inhibition, synergistic combos for chromothripsis tumors, BGB or cisplatin IC20 combos (AID 1671453; in the data active = inhibition above about 80%;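 note: cells exposed for 96 hours before readout; 0% = vehicle DMSO and 100% = high DMSO killing control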); conditions: HTB85 osteosarcoma cells, drug combinations, stronger effect = higher value
# [2] = MDA-MB-436 breast carcinoma cell growth inhibition, synergistic combos for chromothripsis tumors, BGB or cisplatin combos (AID 1671458); conditions: MDA-MB-436 breast carcinoma growth inhibition, drug combinations, stronger effect = higher value;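 note: cells exposed for 96 hours; 0% = vehicle DMSO and 100% = killing by high DMSO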
# [3] = growth inhibition of BT084 medulloblastoma cells, cell-based, ICGC_MB145, cisplatin and BGB IC40 combos (AID 1671461; in the data active = inhibition above about 80%;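 note: cells exposed to drugs for 96 hours; 0% = vehicle DMSO and 100% = high DMSO full killing control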); conditions: drug combinations, stronger effect = higher value
# [4] = growth inhibition of RCMB18 medulloblastoma cells, cell-based, cisplatin and BGB IC40 combos (AID 1671462; in the data active = inhibition above about 80%;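 note: cells exposed to compound for four days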); conditions: stronger effect = higher value
# [5] = growth inhibition of CRL1545 osteosarcoma cells, cell-based, cisplatin and BGB IC20 combos (AID 1671464; in the data active = inhibition above about 80%;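 note: cells exposed to compound for 96 hours before readout; 0% = vehicle DMSO and 100% = high DMSO killing control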); conditions: stronger effect = higher value
# [6] = circadian clock period modulators, cell-based, LOPAC library, luminescence reporter (AID 2774); conditions: circadian reporter cells, at 7 µM, actives lie on both sides;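 note: values are relative to mean of DMSO wells on each plate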
# [7] = system: Hepatitis C virus NS3 helicase; test: HCV NS3 helicase inhibitors, primary screen, biochemical, fluorescence polarization, LOPAC1280 library (AID 687035; in the data active = inhibition above about 37%); conditions: Purified HCV NS3 helicase, Cy5-dT15 ssDNA binding fluorescence polarization; stronger effect = higher value; concentration not given here
# [8] = Cy5 fluorescence quenching or enhancement artefacts, artefact control for HCV NS3 helicase inhibitor project, biochemical, LOPAC1280 (AID 687037); conditions: Cy5-DNA-NS3h complex fluorescence interference counterscreen
# [9] = polyglutamine-triggered caspase-3 activation inhibitors, cell-based (AID 1583); conditions: polyglutamine-induced caspase-3 activation, cell assay; stronger effect = higher value;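 tested at 10 µM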
# [10] = suppressors of polyQ aggregation in yeast, 75Q-TubU reporter (AID 1593); conditions: Yeast 75Q polyglutamine aggregation reporter
# [11] = rescue of polyQ-huntingtin neuronal dysfunction in worms, whole organism, C. elegans mechanosensory neurons, N-terminal huntingtin (AID 1599); conditions: touch response, stronger effect = higher value
# [12] = inhibitors of mitochondrial cytochrome c release, biochemical, purified mitochondria (AID 1603); conditions: stronger effect = lower value;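 note: mouse liver mitochondria challenged with calcium chloride; signal normalized to the plate average as 100%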
# [13] = inhibitors of polyQ protein aggregation (AID 1604); conditions: polyglutamine-induced protein aggregation inhibition assay; stronger effect = higher value; tested at 2.5 µM
# [14] = enhancers of glutamate uptake in motor neurons, MN-1 cell line (AID 1612); conditions: MN-1 motor neuron cells, stronger effect = higher value;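 note: tested at 1 µM final; 0% = mean of DMSO vehicle wells on each plate; positive means more glutamate uptake than control and negative means less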
# [15] = suppressors of polyglutamine aggregation in yeast, 75Q-TubH (AID 1616); conditions: S. cerevisiae 75Q-TubH polyglutamine aggregation suppression; stronger effect = higher value
# [16] = phospholipid biosynthesis inhibitors in animal cells, primary screen, cell-based, LOPAC library, screen 4 (AID 1347384); conditions: phospholipid biosynthesis inhibition screen, at 10 µM
# [17] = system: Hepatitis C virus NS3 helicase; test: HCV NS3 helicase inhibitors, primary screen, biochemical, fluorescence polarization, NIH Clinical Collection (AID 743270); conditions: NS3 helicase binding to Cy5-dT15 DNA, stronger effect = higher value, concentration not given here
# [18] = molecular target: Single-stranded DNA-binding protein (Escherichia coli (strain K12)) (UniProt P0AGE0); test: E. coli SSB displacement from DNA, counter-screen for HCV NS3 helicase inhibitor project, biochemical, fluorescence polarization, NIH Clinical Collection (AID 743271; in the data active = inhibition above about 28%); conditions: stronger effect = higher value, concentration not given here
# [19] = fluorescence interference in NS3h assay format, artefact control for HCV NS3 helicase inhibitor project, biochemical, NIH Clinical Collection (AID 743272); conditions: fluorescence interference counterscreen, stronger effect = lower value;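 note: HCV NS3 helicase with a Cy5 labelled single stranded DNA probe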
# [20] = modulation of C. elegans fzo-1 (AID 1259413);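 note: fzo-1 mutant C. elegans worms in liquid wells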; conditions: C. elegans fzo-1 modulator screen, mean read-out; stronger effect = higher value
# [21] = measured here: with BGB IC20, at 0.5 µM
# [22] = measured here: with BGB IC20, at 5 µM
# [23] = measured here: with cisplatin IC20, at 0.5 µM
# [24] = measured here: with cisplatin IC20, at 5 µM
# [25] = measured here: BGB combination, at 0.5 µM
# [26] = measured here: BGB combination, at 5 µM
# [27] = measured here: cisplatin combination, at 0.5 µM
# [28] = measured here: cisplatin combination, at 5 µM
# [29] = cisplatin combination, at 0.5 µM
# [30] = measured here: BGB IC40 combination 0.05 uM, at 0.05 µM
# [31] = measured here: BGB IC40 combination, at 0.05 µM
# [32] = measured here: combination with cisplatin, at 0.5 µM
# [33] = measured here: with BGB IC20 combination, at 0.5 µM
# [34] = measured here: with cisplatin IC20 combination, at 0.5 µM
structure (smiles),measurement,setting,value
CN1C[C@@H]2C[C@H]1CN2c1cc2c(cc1F)c(=O)c(C(=O)O)cn2C1CC1,inhibition,[1]; at 0.5 µM,-40.1% (inactive)
same,inhibition,[1]; [21],-66.1%
same,inhibition,[1]; [22],-64.1%
same,inhibition,[1]; [23],-24.8%
same,inhibition,[1]; [24],-32.6%
same,inhibition,"[1]; single agent, at 5 µM",-25%
same,inhibition,[2]; at 0.5 µM,-9.69% (inactive)
same,inhibition,[2]; [25],1.19%
same,inhibition,[2]; [26],-5.03%
same,inhibition,[2]; [27],-28.1%
same,inhibition,[2]; [28],-7.33%
same,inhibition,[3]; at 0.5 µM,-14.9% (inactive)
same,inhibition,[3]; [29],-11.4%
same,inhibition,"[3]; cisplatin combination, at 5 µM",-13.9%
same,inhibition,[3]; [30],0.828%
same,inhibition,"[3]; single agent, at 5 µM",-12.4%
same,inhibition,[4]; at 0.5 µM,-27.5% (inactive)
same,inhibition,"[4]; cisplatin combo, at 5 µM",-18.3%
same,inhibition,[4]; [31],-12.7%
same,inhibition,[4]; [32],-81.8%
same,inhibition,"[4]; single agent, at 5 µM",-17.7%
same,inhibition,[5]; at 0.5 µM,-62.9% (inactive)
same,inhibition,[5]; [33],-46.3%
same,inhibition,[5]; [34],-75.1%
same,inhibition,"[5]; single agent, at 0.05 µM",-30.1%
same,inhibition,"[5]; single agent, at 5 µM",-48.9%
CCCn1cnc2c1c(=O)n(CCCCC(C)=O)c(=O)n2C,period change,[6],0.185 h (inactive)
same,inhibition,[7],1% (inactive)
same,fluorescence ratio (interference),[8],1 (inactive)
Cc1ccc2nc(N)[nH]c(=O)c2c1Sc1ccncc1,inhibition,[1]; at 0.5 µM,-33.1% (inactive)
same,inhibition,[1]; [21],-36.1%
same,inhibition,[1]; [22],7.13%
same,inhibition,[1]; [23],-25.9%
same,inhibition,[1]; [24],0.276%
same,inhibition,"[1]; single agent, at 5 µM",0.242%
same,inhibition,[2]; at 0.5 µM,-7.12% (inactive)
same,inhibition,[2]; [25],-5.47%
same,inhibition,[2]; [26],11%
same,inhibition,[2]; [27],-13.7%
same,inhibition,[2]; [28],37.3%
same,inhibition,[3]; at 0.5 µM,3.52% (inactive)
same,inhibition,[3]; [29],-1.35%
same,inhibition,"[3]; cisplatin combination, at 5 µM",-137%
same,inhibition,[3]; [30],-7.71%
same,inhibition,"[3]; single agent, at 5 µM",6.61%
same,inhibition,[4]; at 0.5 µM,-22.7% (inactive)
same,inhibition,"[4]; cisplatin combo, at 5 µM",-4.62%
same,inhibition,[4]; [31],-25.2%
same,inhibition,[4]; [32],-45.9%
same,inhibition,"[4]; single agent, at 5 µM",12.6%
same,inhibition,[5]; at 0.5 µM,-26.5% (inactive)
same,inhibition,[5]; [33],-34.6%
same,inhibition,[5]; [34],-24.4%
same,inhibition,"[5]; single agent, at 0.05 µM",-59.1%
same,inhibition,"[5]; single agent, at 5 µM",-14.1%
CN(C)CCCO[C@@H]1[C@H]2OC(C)(C)O[C@H]2O[C@@H]1C(O)CO (some centres undefined),period change,[6],-0.08 h (inactive)
same,inhibition,[7],-4% (inactive)
same,fluorescence ratio (interference),[8],1 (inactive)
Cc1ccc(O)cc1,inhibition,[9],26.8%
same,score,[10],0.73
same,rescue above control,[11],-1.33
same,cytochrome c release ratio,[12],0.32
same,inhibition of aggregation,[13],83.3%
same,glutamate uptake change,[14],1.82%
same,aggregation suppression score,[15],1.04
CCc1cccc(N(C)C(N)=Nc2cccc3ccccc23)c1,period change,[6],-0.08 h (inactive)
same,inhibition,[7],1% (inactive)
same,fluorescence ratio (interference),[8],1 (inactive)
same,outcome,[16],inactive
O=C(CCCN1CCC(O)(c2cccc(C(F)(F)F)c2)CC1)c1ccc(F)cc1,period change,[6],0.235 h (inactive)
same,inhibition,[7],-3% (inactive)
same,fluorescence ratio (interference),[8],1 (inactive)
same,outcome,[16],inactive
CN1CCN(C2Cc3ccccc3Sc3ccc(Cl)cc32)CC1 (centres undefined),period change,[6],0.285 h (inactive)
same,inhibition,[7],-1% (inactive)
same,fluorescence ratio (interference),[8],1 (inactive)
same,outcome,[16],inactive
O=C(O)CCC(=O)OC[C@@H](NC(=O)C(Cl)Cl)[C@H](O)c1ccc([N+](=O)[O-])cc1,inhibition,[9],29.9%
same,score,[10],1.53
same,rescue above control,[11],-1.33
same,cytochrome c release ratio,[12],0.7
same,inhibition of aggregation,[13],74.7%
same,glutamate uptake change,[14],7.22%
same,aggregation suppression score,[15],1.43
NC1=NCC2c3ccccc3Cc3ccccc3N12 (centres undefined),inhibition,[7],-2% (inactive)
same,fluorescence ratio (interference),[8],1 (inactive)
same,outcome,[16],inactive
CNS(=O)(=O)CCc1ccc2[nH]cc(C3CCN(C)CC3)c2c1,outcome,[16],inactive
CNCCCN1c2ccccc2CCc2ccccc21,inhibition,[9],-34.3%
same,score,[10],1.37
same,rescue above control,[11],-15.4
same,cytochrome c release ratio,[12],1.05
same,inhibition of aggregation,[13],7.32%
same,glutamate uptake change,[14],12.7%
same,aggregation suppression score,[15],1.18
same,period change,[6],-0.04 h (inactive)
same,inhibition,[7],-1% (inactive)
same,fluorescence ratio (interference),[8],1 (inactive)
same,inhibition,[17],-2.27% (inactive)
same,inhibition,[18],-2% (inactive)
same,fluorescence ratio,[19],1.02 (inactive)
same,mean signal,[20],181 (inactive)
same,outcome,[16],inactive
COC(=O)C1=C(C)NC(C)=C(C(=O)OC)C1c1ccccc1[N+](=O)[O-],inhibition,[9],28.5%
same,score,[10],0.82
same,rescue above control,[11],8.1
same,cytochrome c release ratio,[12],0.98
same,inhibition of aggregation,[13],15.2%
same,glutamate uptake change,[14],-6.86%
same,aggregation suppression score,[15],0.369
same,period change,[6],-0.175 h (inactive)
same,inhibition,[7],-1% (inactive)
same,fluorescence ratio (interference),[8],1 (inactive)
same,inhibition,[17],-1.19% (inactive)
same,inhibition,[18],1.44% (inactive)
same,fluorescence ratio,[19],0.9 (inactive)
same,mean signal,[20],242 (inactive)
same,outcome,[16],inactive
COC(=O)C1=C(C)NC(C)=C(C(=O)OCCN(C)Cc2ccccc2)C1c1cccc([N+](=O)[O-])c1 (centres undefined),inhibition,[9],5.3%
same,score,[10],1.16
same,rescue above control,[11],19.4
same,cytochrome c release ratio,[12],1.07
same,inhibition of aggregation,[13],11.1%
same,glutamate uptake change,[14],-14.8%
same,aggregation suppression score,[15],0.61
same,period change,[6],-0.09 h (inactive)
same,inhibition,[7],3% (inactive)
same,fluorescence ratio (interference),[8],1 (inactive)
same,inhibition,[17],-1.36% (inactive)
same,inhibition,[18],7.91% (inactive)
same,fluorescence ratio,[19],0.91 (inactive)
same,mean signal,[20],246 (inactive)
same,outcome,[16],inactive
O=C(CCCN1CCC(O)(c2ccc(Cl)cc2)CC1)c1ccc(F)cc1,inhibition,[9],-12.1%
same,score,[10],1.43
same,rescue above control,[11],27.6
same,cytochrome c release ratio,[12],1.55
same,inhibition of aggregation,[13],81.4%
same,glutamate uptake change,[14],6.85%
same,aggregation suppression score,[15],1.09
same,period change,[6],0.015 h (inactive)
same,inhibition,[7],-3% (inactive)
same,fluorescence ratio (interference),[8],1 (inactive)
same,inhibition,[17],-12.4% (inactive)
same,inhibition,[18],1.18% (inactive)
same,fluorescence ratio,[19],0.89 (inactive)
same,mean signal,[20],271 (inactive)
same,outcome,[16],inactive
CC(C)NCC(O)COc1cccc2[nH]ccc12 (centres undefined),inhibition,[9],-39.9%
same,score,[10],1.28
same,rescue above control,[11],3.36
same,cytochrome c release ratio,[12],0.95
same,inhibition of aggregation,[13],83.3%
same,glutamate uptake change,[14],11.9%
same,aggregation suppression score,[15],1.28
same,period change,[6],0.015 h (inactive)
same,inhibition,[7],-5% (inactive)
same,fluorescence ratio (interference),[8],1 (inactive)
same,inhibition,[17],-5.91% (inactive)
same,inhibition,[18],2.57% (inactive)
same,fluorescence ratio,[19],0.9 (inactive)
same,mean signal,[20],248 (inactive)
same,outcome,[16],inactive
CC(C)OC(=O)C(C)(C)Oc1ccc(C(=O)c2ccc(Cl)cc2)cc1,inhibition,[9],-9.13%
same,score,[10],-2.53
same,rescue above control,[11],27.1
same,cytochrome c release ratio,[12],1.27
same,inhibition of aggregation,[13],59%
same,glutamate uptake change,[14],-24.1%
same,aggregation suppression score,[15],0.0671
same,period change,[6],0.08 h (inactive)
same,fluorescence ratio (interference),[8],1.1 (inactive)
same,mean signal,[20],232 (inactive)
same,outcome,[16],inactive

# Source: PubChem BioAssay
